Screening results (PubChem)
PINK1 modulator: modulators of PINK1 expression; PINK1 immunofluorescence, high-content cytometry, 24 h; Potency, µM (doses to about 76.6 µM), without a hit: at the highest dose activation (PINK1 increase), hits mostly activators; 0.2% of 410,000 active; AID 624263; active = well fitted activation curve with a large enough effect; inconclusive = small, poorly fitted or top-dose-only effect; cell line not stated here; also: % of control where 0% means no effect; nearly all actives have a fitted effect of over 65% in size
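Measures PINK1 amount and localization on or inside mitochondria by immunofluorescence. Stable cells get compounds at 5 concentrations for 24 hours before fixation and staining; CCCP controls included.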
Epigenetic derep: epigenetic control regulation, reporter derepression | Potency, µM (top dose mostly 53.9 µM), inactives show at the highest dose GFP activation, hits mostly activators | AID 1865 | 0.2% of 280,000 active | murine LDR cells, GFP reporter derepression, 30 h; also: % of control where 0% means no effect; nearly all actives have a fitted effect of over 60% in size
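Reporter derepression read as number of fluorescent GFP-positive objects, 20-120 um in size, counted by laser-scanning cytometer. Mouse LDR line with an epigenetically silenced CMV-GFP locus; compound incubation 30 h, 37 C.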
RORg inh: blocks mouse ROR gamma transcriptional activity | Drosophila S2 Gal4-RORgamma UAS-luciferase reporter, 20 h | P51450 | Potency, µM (titrated, usually from 53.6 µM), for the others: top-dose activity change, negative = inhibition, hits mostly inhibitors | 5.4% of 310,000 active | AID 2551; also: % is scaled to controls: 0 for no effect and ±100 for the full control effect; nearly all actives have a fitted effect of over 60% in size
Target sequence (P51450 whole entry, looked up, the tested form may be a part): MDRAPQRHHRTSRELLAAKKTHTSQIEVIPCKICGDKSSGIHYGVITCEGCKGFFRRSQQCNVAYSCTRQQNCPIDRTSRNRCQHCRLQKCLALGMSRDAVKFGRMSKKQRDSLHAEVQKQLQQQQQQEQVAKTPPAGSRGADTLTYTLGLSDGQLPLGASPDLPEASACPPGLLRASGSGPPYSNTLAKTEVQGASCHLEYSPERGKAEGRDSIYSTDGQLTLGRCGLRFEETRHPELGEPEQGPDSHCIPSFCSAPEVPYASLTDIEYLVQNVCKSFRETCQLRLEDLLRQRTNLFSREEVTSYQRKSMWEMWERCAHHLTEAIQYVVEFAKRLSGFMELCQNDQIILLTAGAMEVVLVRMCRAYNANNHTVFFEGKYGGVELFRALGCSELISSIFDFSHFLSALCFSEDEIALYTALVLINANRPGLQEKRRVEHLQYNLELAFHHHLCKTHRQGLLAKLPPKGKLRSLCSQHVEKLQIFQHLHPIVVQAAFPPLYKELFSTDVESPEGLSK
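In this cell-based reporter format, copper sulfate (700 uM final) drives Gal4–ROR gamma fusion expression from a metallothionein promoter in Drosophila Schneider cells; compounds preincubated 1 hr, reporter read after 20 hr at ambient temperature.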
ClpP mod: qHTS Assay for Activators of ClpP | ATP-dependent Clp protease proteolytic subunit (Bacillus subtilis (strain 168)), P80244 | purified B. subtilis ClpP, FRET peptide cleavage, 20 min | Potency, µM (titrated, usually from 57.5 µM), without a hit: at the highest dose activity change, negative = active | 1.9% of 340,000 active; active = well fitted falling curve with a large enough effect; inconclusive = small, poorly fitted or top-dose-only effect; inactive = no such curve, though single readings can be large or run the other way; also: the source files actives as falling curves though it sought activators and does not explain the sign; nearly all actives have a fitted effect of over 65% in size
Target sequence (P80244 whole entry, looked up): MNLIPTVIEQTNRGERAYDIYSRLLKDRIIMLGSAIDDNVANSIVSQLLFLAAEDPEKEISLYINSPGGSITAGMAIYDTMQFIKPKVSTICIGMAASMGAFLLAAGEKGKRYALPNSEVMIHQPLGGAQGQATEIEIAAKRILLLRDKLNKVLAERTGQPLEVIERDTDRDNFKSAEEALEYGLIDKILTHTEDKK
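Buffer: 100 mM Tris/HCl pH8, 100 mM KCl, 0.05% low protease BSA, 2.5% glycerol, 0.01% Tween-20. ClpP 10 microg/mL final; 20 min RT; delta FRET normalized to ADEP and DMSO controls.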
VP16 counter: Gal4-VP16 reporter inhibition counter-screen | Drosophila S2 Gal4-VP16 UAS-luciferase, luminescence, 20 h | Potency, µM (series often up to 53.6 µM), inactives show at the top dose activity, negative = inhibition, hits mostly inhibitors | 3.5% of 310,000 active;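 also: Gal4-VP16 expression switched on by copper sulfate through the metallothionein promoter; % is scaled to controls: 0 for no effect and ±100 for the full control effect; nearly all actives have a fitted effect of over 50% in size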
Sfp PPTase inh: inhibitors of Bacillus subtilis Sfp phosphopantetheinyl transferase; Potency, µM, for inactives: largest response in the series, negative = inhibition, hits mostly inhibitors; AID 1490; 3.5% of 310,000 active; Biochemical Sfp PPTase activity, qHTS; Q9F4F7;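 also: the enzyme is Sfp with the accession as filed and its product quenches rhodamine fluorescence; 0% = enzyme reaction without inhibitor and -100% = no enzyme wells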
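Reaction rates are the 30-min fluorescence difference (ex 525, em 598 nm) in wells containing 15 nM Sfp, 5 uM rhodamine-CoA and 12.5 uM BHQ-2-YbbR at pH 7.6 with 10 mM MgCl2.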
Starred values were filed as active, the others as inactive; u = inconclusive; x = not tested or not shown; [ ] = remark or other dose. Only some compounds are listed: those with a hit (about 8.1% of all), similar ones and a draw of the others. Unless noted, calls follow the shape of the dose curve; as a rule, active = well fitted curve in the direction sought with a large enough effect; inconclusive = small, poorly fitted or top-dose-only effect, or another doubt; inactive = no such curve, though single readings can be large; an effect the other way counts as inactive or inconclusive. Potency is read from the fitted curve at half-maximal effect.

SMILES	PINK1 modulator	Epigenetic derep	RORg inh	ClpP mod	VP16 counter	Sfp PPTase inh
Cc1ccc(NC(=O)C(=O)NCCCN2CCOCC2)cc1C	-5%	1%	x	1%	x	x
CCCCCCNc1nc(-c2ccc(OC)cc2)c(CCC(=O)O)s1	3%	-1%	u	-17%	16µM*	-11%
COCc1c(C(=O)N2CCN(C(C)C)CC2)cnn1-c1nccc(-c2cc(C)sc2C)n1	-1%	x	x	x	x	x
COC(=O)C1(Cc2ccc(O)c(CC3OC3(C)C)c2)OC(=O)C(O)=C1c1ccc(O)cc1 (stereo not drawn)	-1%	1%	21%	-3%	u	79µM*
O=C(NCCN1Cc2ccccc2C1=O)c1cccs1	-1%	1%	30%	-9%	-3%	3%
COc1ccc(C(=O)OC2=C(C(=O)c3ccccc3)N(C)S(=O)(=O)c3ccccc32)cc1OC	-1%	0%	x	-4%	x	x
C/C(=C\C(=O)c1ccccc1)Nc1ccc(Cl)c(Br)c1	-2%	x	x	1%	x	x
O=c1[nH]c(=S)c2ncn(-c3ccccc3)c2[nH]1	1%	0%	-28%	x	-8%	18µM*
COC(=O)/C=C(\C)NC(=O)c1ccccc1Cl	u	2%	6%	-3%	10%	13%
COc1cccc(OCc2nc3ccccc3n2C)c1	0%	-1%	x	-1%	x	x
CCC(=O)NC(c1cc(Cl)c2cccnc2c1O)C1CC1 (stereo not drawn)	10%	x	x	x	x	x
COc1ccc(CNC(=O)C(=O)NCC(c2cccs2)S(=O)(=O)c2cccs2)cc1 (stereo not drawn)	1%	4%	x	0%	x	x
Cc1ccc2nc(CSc3nnc(NC(=O)COc4ccccc4)s3)cc(=O)n2c1	0%	3%	x	0%	x	x
COC(=O)COc1ccc(/C=N/NC(=O)c2ccc(N(Cc3ccccc3)S(C)(=O)=O)cc2)cc1	-3%	0%	u	32µM*	u	5%
Clc1ccc(/C=C/c2ccnc3ccccc23)c(Cl)c1	x	x	x	-7%	x	x
O=C1NC(=Nc2ccc(Cl)cc2)/C(=C/c2ccco2)S1	u	u	41%	x	22%	50µM*
CCc1cc(-c2[nH]ncc2-c2ccc3c(c2)OCO3)c(O)cc1O	x	-2%	-28%	u	-7%	13%
Cc1ccc(Cl)cc1N1CCN(C(=O)Cc2c(C(=O)O)c(C)cn2C)CC1	-1%	0%	x	-3%	x	x
COc1cc2nc(SCc3ccc(C)cc3)n3nc(CCn4nc(C)cc4C)nc3c2cc1OC	1%	0%	x	0%	x	x
O=C(NN1C(=O)c2cc(Br)ccc2NC1c1ccccc1Cl)c1ccncc1 (stereo not drawn)	-2%	-1%	u	-5%	-19%	-4%
Cc1ccc(-n2c(-c3c(-c4ccccc4)noc3C)n[nH]c2=S)cc1	-8%[38.3 µM]	-1%	4.5µM*	0%	10µM*	-6%
CCc1nnc2c(Nc3ccc(Br)c(C)c3)nc3ccccc3n12	2%	0%	x	-1%	x	x
CCN1CCC2(CC1)N=C(c1ccc(F)cc1)C(=S)N2C(=O)c1ccc(C(C)(C)C)cc1	0%	-1%	4µM*	-1%	u	u
COc1cccc(C2C=C(c3cccs3)Nc3ncnn32)c1OC (stereo not drawn)	-1%	1%	11µM*	-13%	u	50µM*
O=C(CSc1nccc(=O)[nH]1)c1ccccc1Br	2%[38.3 µM]	1%	2%	-2%	12%	50µM*
SMILES	PINK1 modulator	Epigenetic derep	RORg inh	ClpP mod	VP16 counter	Sfp PPTase inh
CCC(C(=O)Nc1cc(-c2cn3cccnc3n2)ccc1C)c1ccccc1 (stereo not drawn)	3%	2%	x	4%	x	x
O=C(NC1CCCCCC1)c1nc2ncccn2n1	-1%	0%	-8%	28µM*	-2%	20%
S=C(NCc1ccccn1)Nc1ccc(Br)cc1Cl	-1%	-1%	7.1µM*	x	u	-10%
Cc1ccccc1C(=O)NC(=S)NCc1cccnc1	0%	0%	-37%	x	-19%	-3%
COc1ccc(CNc2nc3ccccc3n2CCN2CCCCC2)c(OC)c1	u	0%	13µM*	-2%	-22%	u
Cc1ccc2nc(-c3cccc(NC(=O)c4cccc5ccccc45)c3)oc2c1	3%	4%	x	88%	x	x
COc1ccccc1C1Nc2cccc3cccc(c23)N1	12%	5%	u	u	11%	56µM*
Cc1nc(NC(=O)c2ccccc2)sc1Cc1ccc2c(c1)OCO2	2%	5%	13µM*	x	u	-10%
CC(C)=CCC/C(C)=C/C=N/NC(=O)c1ccccc1[N+](=O)[O-]	0%	-1%	6.3µM*	2%	11µM*	20%
Fc1cccc(CCN2C(=S)NC[C@@H]2CC2CCCCC2)c1	0%	0%	2µM*	0%	6.3µM*	10%
O=c1cc(CSc2nnc(-c3cccs3)n2Cc2ccccc2)nc2sc3ccccc3n12	-1%	-1%	u	-2%	14µM*	-13%
COc1ccc(-c2noc(COc3cc(C)c(Br)c(C)c3)n2)cc1OC	1%	2%	x	2%	x	x
Cc1ccc(/C=N/n2c(COc3ccccc3)n[nH]c2=S)s1	x	-3%	-6%	2%	-2%	15%
O=C(Nc1sc2c(c1C(=O)NCc1ccco1)CCCC2)c1cc(=O)c2cc(Cl)ccc2o1	40µM*	11%	x	0%	x	x
CCC(C)Cn1c(/C=C/c2ccccc2)nc2ccccc21 (stereo not drawn)	u	0%	x	4%	x	x
O=C(Nc1ccon1)c1ccc(Cl)c(S(=O)(=O)N2CCCCC2)c1	3%	x	1.4µM*	-27%	2.2µM*	20%
O=C(c1ccc(Cn2c(=S)[nH]c3ccc(Br)cc3c2=O)cc1)N1CCN(C2CCCCC2)CC1	7%	3%	11µM*	x	u	21%
CCn1c(-c2ccccc2F)nc2cc(NC(C)=O)cc(C(=O)N3CCCC3c3nccs3)c21 (stereo not drawn)	-1%	x	x	x	x	x
Cc1cc(NC(=O)CSc2nc3cc(C(=O)NCCCOC(C)C)ccc3c(=O)n2Cc2ccco2)no1	8%	3%	-1%	0%	-11%	56µM*
COc1cc(C(=O)OCc2cc(=O)n3nc(C4CCCCC4)sc3n2)cc(OC)c1OC	0%	6%	x	-2%	x	x
O=C1/C(=C/c2ccncc2)CCC/C1=C\c1ccncc1	-1%	u	6.3µM*	0%	5µM*	u
